Most compounds without a hit are left out; they make up all but 3.5% or so of the library.
MITF inh: MITF inhibitors, primary screen, biochemical, AlphaScreen, human. inhibition, % at 2.6 µM. hit rate 0.91% among 650,000. Microphthalmia-associated transcription factor (Homo sapiens), O75030. AlphaScreen MITF homodimerization, bead proximity signal; in the data active = inhibition above about 50%;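 note: 0% = vehicle wells with protein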
TEAD-YAP block: TEAD-YAP interaction inhibition, primary screen, TEAD-YAP interaction inhibitor project, luminescence, HEK-TIYL cells; TEAD-Gal4/YAP UAS-luciferase luminescence; inhibition, % at 9.12 µM; hit rate 1.4% among 640,000; AID 1259422, 2018; in the data active = inhibition above about 32%;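 note: 0% = median of test compound wells and 100% = reference inhibitor wells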
FBW7 activator: FBW7 E3 ligase activators, primary screen, biochemical, AlphaScreen, human. AlphaScreen FBW7–phospho-cyclin E peptide binding, activator screen. normalized activity (activation), % at 26.1 µM. hit rate 0.13% among 650,000. AID 1259310, 2017; in the data active = normalized activity above about 1.9%;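 note: purified mutant Fbw7 with reduced substrate affinity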
GPR151 activ: activators of human GPR151, primary screen, cell-based, PathHunter beta-arrestin, luminescence | G-protein coupled receptor 151 (Homo sapiens), Q8TDV0 | activation, % at 11.2 µM | hit rate 1% among 650,000 | AID 1508602, 2020 | PathHunter beta-arrestin GPR151 cells; in the data active = activation above about 4.9%;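 note: 0% = median of compound wells and 100% = cells with positive control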
Target sequence (Q8TDV0 whole entry, looked up): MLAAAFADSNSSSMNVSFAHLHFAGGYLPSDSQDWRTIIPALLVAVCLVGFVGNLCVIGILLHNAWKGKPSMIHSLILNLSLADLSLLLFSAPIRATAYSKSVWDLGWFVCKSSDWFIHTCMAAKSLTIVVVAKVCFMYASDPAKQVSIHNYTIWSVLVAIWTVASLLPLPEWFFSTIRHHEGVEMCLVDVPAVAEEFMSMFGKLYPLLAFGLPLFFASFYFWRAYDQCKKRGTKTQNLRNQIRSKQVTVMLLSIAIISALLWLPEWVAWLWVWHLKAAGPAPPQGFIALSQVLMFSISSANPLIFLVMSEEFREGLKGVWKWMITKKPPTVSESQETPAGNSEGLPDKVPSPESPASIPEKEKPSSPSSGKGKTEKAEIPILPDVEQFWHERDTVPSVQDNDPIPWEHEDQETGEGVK
Numbers without * were called inactive.

SMILES | MITF inh | TEAD-YAP block | FBW7 activator | GPR151 activ
CCN(CC)c1ccc(/C=C/C23NC(=O)CCN2c2ccc(C)cc2C3(C)C)cc1 (configuration not stated) | 39.9 | 51.8* | -1.1 | 1.6
O=C(O)c1ccc(N/N=C/c2c[nH]c3ccccc23)cc1 | -1.9 | 84.6* | -0.4 | -6.4
Cc1cc(C(=O)COC(=O)c2n[nH]c3ccccc23)c(C)n1Cc1cccs1 | -13.6 | 74.2* | -0.2 | 0.6
OCCNc1nc(Nc2ccc(-n3ccnc3)cc2)nc2c1ncn2-c1ccccc1 | 7.7 | 42.5* | 0.4 | 0.3
COc1cc(CN2CCN(c3ccc([N+](=O)[O-])cc3)CC2)ccc1O | 14.8 | -5.7 | -0.1 | 0.2
O=C(COc1ccccc1Cl)Nc1nccs1 | 19.2 | 91.1* | 0.2 | -10.8
COc1cc(C(=O)OCN2C(=O)c3ccccc3C2=O)ccc1OCC#N | 50.1 | 5.9 | 0.8 | -1.1
Cc1sc(NC(=O)c2cccnc2)c(C(N)=O)c1C | -1.5 | 1.5 | 0.8 | -0.6
CCN(CC)C(=O)C1CCCN(c2nc(NCc3nc4ccccc4[nH]3)c3ncn(-c4ccsc4)c3n2)C1 (configuration not stated) | 3.3 | 85.0* | 0.1 | 0.7
CCOC(=O)c1ccccc1NC(=O)C(C)N(c1ccc(OCC)cc1)S(C)(=O)=O (configuration not stated) | -7.5 | 57.0* | -0.2 | -0.7
CCCc1cc(N2CCC(C(N)=O)CC2)n2cnnc2n1 | -6.4 | -2.0 | 0.0 | 1.0
Cc1nc(Nc2nc(-c3ccccc3)cc(=O)[nH]2)nc2ccccc12 | 4.3 | 7.0 | -0.2 | 0.3
Cc1ccc2nc(-c3ccc(F)cc3)cn2c1 | -15.5 | 93.4* | 0.1 | -10.0
N#C/C(=C/c1ccc(Br)o1)c1ccc(C#N)cc1 | 21.6 | -3.8 | 0.0 | 0.2
Oc1ccc(CCNc2nc(Nc3ccc4ncccc4c3)nc3nc[nH]c23)cc1 | 11.0 | 45.4* | 0.1 | -0.4
COc1ccc2oc(=O)c(-c3nc(-c4ccncc4)n[nH]3)cc2c1 | -9.0 | -0.3 | -0.2 | -0.6
CCSCCOC(=O)C1=C(C)N(C)C(=O)NC1c1ccc(Cl)cc1 (configuration not stated) | 6.7 | 14.3 | 0.0 | 0.9
O=C(NCc1ccco1)c1ccccc1Sc1ccc([N+](=O)[O-])cc1 | -4.3 | -1.4 | -0.1 | -0.7
COC(=O)c1ccc(CSc2nc(C)cc(=O)[nH]2)cc1 | -8.8 | 4.2 | -0.1 | -0.5
O=S(=O)(NN=C1CCCCC1)c1ccccc1 | -5.0 | -5.2 | -0.1 | -1.9
COc1cccc(CC2=NOC(C(=O)NCc3cnc4ccccc4c3)C2)c1 (configuration not stated) | 3.3 | 35.0* | -0.1 | 0.8
CC(C(=O)N(Cc1nc(-c2ccccc2)no1)C(C)C)c1ccc([N+](=O)[O-])cc1 (configuration not stated) | -12.3 | 3.7 | -0.2 | 0.1
Cc1cccc(N2C(C)C(=O)SC23CCCCC3)c1 (configuration not stated) | 5.9 | -3.4 | 0.1 | 0.0
COc1cc(OC)cc(C(=O)N/N=C(\C)CC(=O)NCc2ccco2)c1 | -7.6 | 50.8* | 0.6 | -0.7
FC(F)(F)c1cccc(N2CCC(N=CN3CCCCC3)=N2)c1 | 22.4 | -13.3 | -0.1 | -0.7
SMILES | MITF inh | TEAD-YAP block | FBW7 activator | GPR151 activ
O=C1C(Nc2ccccc2)=Nc2ccccc21 | 6.2 | -0.6 | 0.0 | 0.6
COCCNc1ccnc2c(-c3ccccc3Cl)cnn12 | 0.1 | 57.9* | 0.0 | 0.5
CCOc1cccc(C2CC(c3cccc(Br)c3)=NC(c3ccccc3Cl)N2)c1O (configuration not stated) | -9.8 | -4.9 | -0.1 | 0.0
COc1ccc(-c2cn3nc(N4CCCC(C(=O)N5CCCCCC5)C4)sc3n2)cc1 (configuration not stated) | 6.8 | 45.0* | -0.2 | 0.7
Cc1onc(-c2ccccc2Cl)c1C(=O)Nc1ccc(-c2nc3ccccc3[nH]2)cc1 | -3.2 | 32.5* | -0.2 | 3.5
O=C(CN1CCCCC1)Nc1ccc(OC(F)(F)F)cc1 | 0.6 | -6.5 | 0.1 | 2.8
Nc1cccc(-c2nc(NCCc3ccc(O)cc3)c3ncn(-c4ccccc4)c3n2)c1 | -0.3 | 37.7* | -0.1 | -1.0
COc1cccc(-c2cn3nc4c(nc3n2)CCCC4)c1 | -1.4 | 66.4* | 0.2 | -7.6
c1cn(-c2ccc(Nc3nccc(-c4cncc(N5CCOCC5)c4)n3)cc2)cn1 | 16.2 | 78.1* | -0.2 | -0.6
CC(C)(C)c1ccc(NC(=O)N2CCc3ccccc32)cc1 | 8.0 | 86.9* | -0.1 | -4.4
Cc1cccc2nc(Cn3ccccc3=O)cn12 | 12.7 | -1.3 | 0.0 | 0.0
CCOc1ccc(Cl)cc1S(=O)(=O)NC1CC1 | 6.9 | 6.3 | 0.5 | -1.3
O=C(NCc1cccnc1)/C(=C\c1cccc(Oc2ccccc2)c1)S(=O)(=O)c1ccccc1 | 10.2 | 81.6* | 0.2 | -2.6
Cc1cc(C)nc(N/N=C/c2cc(Br)cc(Br)c2O)n1 | 50.4 | 13.4 | -0.8 | -1.8
Cc1ncc(CO)c(/C=N/Nc2nc3ccccc3[nH]2)c1O | 85.5* | -11.3 | -1.3 | 0.5
O=C(NCc1cccc(C(F)(F)F)c1)C1CCN(c2ccc(Nc3ccccc3)nn2)CC1 | 1.4 | -0.9 | -0.1 | 0.7
COCCn1c(C)cc(C(=O)CSc2nc(C)c(C)c(C)n2)c1C | 6.4 | -5.3 | -0.1 | 1.1
Nc1cccc(-c2nc(NCCN3CCOCC3)c3ncn(-c4ccccc4)c3n2)c1 | -2.8 | 57.9* | -0.1 | -2.7
COC(=O)C(=O)Nc1nc2ccc(C(=O)c3ccccc3C(=O)OC(C)C)cc2[nH]1 | -14.4 | 52.0* | -0.1 | 2.1
N#Cc1nc(-c2ccccc2)oc1NCCCn1ccnc1 | -8.2 | -17.4 | -0.2 | -0.2
CC(C)(C)c1csc(NC(=O)c2ccc(S(=O)(=O)N3CCOCC3)cc2)n1 | 16.8 | 36.1* | 0.1 | 2.3
COc1ccc(NC(=O)Nc2cc(C)ccn2)cc1 | 5.5 | 41.0* | -0.1 | -2.8
CCc1ccc(CN2CCC(C(=O)NC(C)C)CC2)cc1 | 34.1 | 6.5 | 0.2 | -0.4
COc1cc(CN2CCCCCC2)c([N+](=O)[O-])cc1OC | 19.6 | 1.1 | 0.0 | 1.7
O=C(Cn1cc([N+](=O)[O-])cn1)Nc1ccccn1 | 1.4 | 1.5 | 0.0 | 2.8
SMILES | MITF inh | TEAD-YAP block | FBW7 activator | GPR151 activ
COc1cccc(CN(CCN(C)C)C(=O)Nc2ccc(-c3cn[nH]c3)cc2)c1 | 1.1 | -11.8 | -0.1 | -1.3
c1ccc(CNc2ccnc(Nc3ccc(N4CCOCC4)cc3)c2)cc1 | 9.0 | 33.7* | -0.7 | 1.2
COC(=O)c1ccc(-n2c(C)cc(/C=C(\C#N)C(=O)N3CCOCC3)c2C)cc1 | 13.1 | 1.0 | -0.2 | -0.4
NC(=O)c1ccc(NC(=O)COc2ccc3ccccc3c2)cc1 | -7.3 | -0.1 | -0.1 | -0.5
CCOc1ccccc1CN1CCN(C2CCCC2)CC1CCO (configuration not stated) | 3.3 | -3.8 | 0.0 | 0.7
Cc1cc(Nc2ccc(F)cc2F)n2nc(C)nc2n1 | 3.7 | -8.0 | -0.2 | 0.7

From PubChem BioAssay
